# Compound activity (PubChem)
# Most compounds without a hit are left out; they make up all but 4.1% or so of the library.
# ssDAF12 agonist: S. stercoralis DAF-12 nuclear receptor activators, primary screen, cell-based, luminescence, HEK293, GRIP1 co-expression, lit1-tk-luc; HEK293 ssDAF-12/GRIP1 lit1-tk-luc reporter; % of 3 µM dafachronic acid response; activation, % at 6.8 µM; hit rate 1% among 370,000;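 active = activation above the mean over all tested compounds plus 3 SD, cut at about 0.9% in these data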;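 also: 0% = DMSO-only wells and 100% = 3 µM delta7-dafachronic acid wells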
# DAX1 inh-1: DAX1 (NR0B1) inhibitors, primary screen, cell-based, HEK293, Gal4-DAX1, luciferase luminescence | HEK293 Gal4-DAX1 luciferase reporter | hit rate 0.99% among 340,000 | Nuclear receptor subfamily 0 group B member 1 (Homo sapiens), P51843 | inhibition, % at 6.75 µM;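 active = inhibition above the mean over all tested compounds plus 3 SD, cut at about 4.2% in these data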;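 also: 0% = DAX1-transfected cells with DMSO and 100% = empty-vector control cells with DMSO; inhibition shows as a rise in luminescence from relieved DAX1 repression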
# DAX1 inh-2: DAX1 (NR0B1) inhibitors on StAR promoter, primary screen, cell-based, luminescence, SF-1 (NR5A1), full-length DAX-1. HEK293T StAR-luciferase reporter, SF-1/DAX-1 repression relief. inhibition, % at 6.8 µM. hit rate 1.1% among 370,000;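 active = inhibition above the mean over all tested compounds plus 3 SD, cut at about 3.6% in these data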;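 also: 0% = DAX-1 cells with DMSO and 100% = cells lacking DAX-1 with DMSO; higher inhibition means more luminescence from relief of DAX-1 repression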
# hcDAF12 agonist: H. contortus DAF-12 nuclear receptor activators, primary screen, cell-based, luminescence, HEK293, lit1-tk-luc reporter | HEK293 hcDAF-12 lit1-tk-luc reporter; 0% DMSO, 100% Δ7-dafachronic acid | activation, % at 6.8 µM | hit rate 1.4% among 370,000 | AID 652067, 2013;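 active = activation above the mean of all tested compounds plus 3 SD, cut at about 5.5% in these data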;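 also: 100% = response to 3 µM Δ7-dafachronic acid high control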
# hgDAF-12 ag: H. glycines DAF-12 receptor agonists, primary screen, cell-based, luminescence, HEK293, GAL4 fusion, UAS-luciferase; Nuclear hormone receptor DAF-12 (Heterodera glycines), GAL4 fusion; HEK293 GAL4-hgDAF12 UAS-luciferase reporter, agonist luminescence; normalized to butyrate control; activation, % at 6.8 µM; hit rate 1.8% among 370,000; AID 687014, 2013;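 active = activation above a cutoff set at the mean of all screened compounds plus 3 SD, cut at about 10% in these data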;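 also: 0% = DMSO wells and 100% = sodium butyrate wells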
# hgDAF12 ag: H. glycines DAF-12 receptor agonists, confirmation, cell-based, luminescence, HEK293, GAL4-LBD fusion | HEK293 GAL4-hgDAF12 luciferase reporter, agonist mode; percent of butyrate response | activation, % at 6.8 µM | shares compounds with hgDAF-12 ag | AID 743050, 2013 | hit rate 80% among 3,300;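 active = mean activation over triplicate wells above the hit cutoff derived from the earlier primary screen, cut at about 11% in these data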;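 also: 0% = DMSO low control and 100% = 2 mM sodium butyrate high control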
# LXRb DAF12 ctr: LXR agonists, Gal4 luciferase reporter, confirmation, counter-screen for hgDAF-12 agonist project, cell-based, luminescence, HEK293, H. glycines campaign | shares compounds with hgDAF-12 ag | 24 h | activation, % at 6.8 µM | 3,300 tested, under 10 active | AID 743051, 2013;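 active = mean activation of the triplicate above a set limit carried over from the primary screen, none filed active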
# Target sequence (P55055 whole entry, looked up, the tested form may be a part): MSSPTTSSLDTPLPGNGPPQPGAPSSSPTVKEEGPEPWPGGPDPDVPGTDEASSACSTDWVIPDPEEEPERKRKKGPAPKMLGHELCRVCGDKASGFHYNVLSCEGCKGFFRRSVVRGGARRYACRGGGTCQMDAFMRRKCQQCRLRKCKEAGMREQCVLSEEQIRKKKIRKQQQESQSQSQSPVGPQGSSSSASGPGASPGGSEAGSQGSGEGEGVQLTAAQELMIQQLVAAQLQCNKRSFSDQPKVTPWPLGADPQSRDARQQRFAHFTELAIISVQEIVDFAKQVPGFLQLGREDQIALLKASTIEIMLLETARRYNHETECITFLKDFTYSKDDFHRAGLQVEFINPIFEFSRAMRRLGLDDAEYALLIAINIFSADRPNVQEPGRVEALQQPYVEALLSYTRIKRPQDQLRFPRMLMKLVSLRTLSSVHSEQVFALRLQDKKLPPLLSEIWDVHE
# * hit, by the source's call; / = not tested or not shown.
SMILES,ssDAF12 agonist,DAX1 inh-1,DAX1 inh-2,hcDAF12 agonist,hgDAF-12 ag,hgDAF12 ag,LXRb DAF12 ctr
Cc1nn(-c2ccccc2)c(/N=C/c2ccccc2O)c1-c1ccccc1,0,2,3,2,15*,11*,0
CCn1c2ccccc2c2cc(NC(=O)CSc3nnc(-c4ccccc4)n3Cc3ccco3)ccc21,-1,/,-1,0,-4,/,/
O=C(NCCCN1CCOCC1)c1cc(-c2ccc(O)cc2)on1,0,2,1,2,8,/,/
O=C(Nc1cccc2ccccc12)N1CCCN(c2c(Cl)cncc2Cl)CC1,-1,2,0,-2,-1,/,/
Nc1nc(N)nc(-c2cccc(Br)c2)n1,0,3,4.2*,1,14*,11*,0
Cc1ccc(-c2nc(-c3cccnc3)no2)cc1,0,3,3,3,14*,18*,1
O=C(Nc1ccc(F)c(Cl)c1)c1cc(C2CCCN(C(=O)C3CC3)C2)on1 (centres undefined),0,/,4.4*,1,15*,8,1
CCCn1c(C)cc(C(=O)COc2ncnc3sccc23)c1C,-1,1,2,3,14*,13*,0
CC(C)(C)n1cnc2cc(NC(=O)c3ccc(Cl)cc3)ccc21,1.3*,4,3,5,14*,19*,2
Cc1ccc2nc(NC(=O)c3ccc(-c4nc5ccccc5s4)s3)sc2c1,-2,0,-3,-3,-9,/,/
Cn1c(=O)oc2ccc(S(=O)(=O)Nc3ccc(Cl)cc3[N+](=O)[O-])cc21,-1,/,1,1,3,/,/
Cc1ccc2nc(NC(=O)c3ccc(Br)o3)sc2c1,1,4,2,6.3*,15*,17*,1
Cc1ccc(CN2CCN(CC(C)C)C(CCO)C2)s1 (centres undefined),0,3,0,4,15*,10,0
C/C(=N\NC(=O)c1ccn[nH]1)c1cn(C)nc1C,1.3*,2,2,3,15*,10,0
O=C1c2ccccc2-c2nnc(-c3ccc(F)cc3)cc21,1.4*,7.1*,2,6.0*,15*,11*,1
Cc1ccc(Nc2nnc(SCC(=O)Nc3cccnc3Cl)s2)cc1C,-1,-1,0,2,14*,5,0
Cc1occc1C(=O)NC1CCCCCC1,0,0,1,1,2,/,/
C#CCN1C(=O)S/C(=C/c2cc(C)n(CC)c2C)C1=O,0,1,3,5,18*,20*,1
COc1ccc2nc(NC(=O)c3ccc(F)cc3)sc2c1,0,4.7*,2,0,14*,13*,1
COc1cc(CN2C(=O)C(C)ON=C2c2ccccc2F)cc(OC)c1 (centres undefined),-1,/,-1,-4,0,/,/
COc1ccc2cc(C3=CC(=O)CCC3)ccc2c1,0,4,2,6.2*,16*,16*,1
O=C(OCc1ccccc1)N1CCC2CC1c1ccc(N3CCNCC3)cc12 (centres undefined),0,0,-1,4,14*,8,0
O=C(COC(=O)c1ccccc1)NC12CC3CC(CC(C3)C1)C2,-1,1,3,1,1,/,/
O=C(NCc1ccccc1)c1cccc(COc2ccc3c(c2)CCC3)c1,-1,-4,2,3,21*,17*,1
COc1ccc(S[C@]2(C(=O)N3CCN(c4ncccn4)CC3)CC(=O)N(c3ccc(OC)cc3)[C@@H]2c2ccc(OC)cc2)cc1,-1,/,-1,1,-6,/,/
SMILES,ssDAF12 agonist,DAX1 inh-1,DAX1 inh-2,hcDAF12 agonist,hgDAF-12 ag,hgDAF12 ag,LXRb DAF12 ctr
NC(=O)c1ncn([C@@H]2O[C@H](C(=O)N3CCCN(Cc4ccccc4F)CC3)[C@@H](O)[C@H]2O)n1,-1,/,0,0,-1,/,/
CNS(=O)(=O)c1ccc(NC(=O)c2ccccn2)cc1,0,1,1,3,14*,9,0
COc1cccc(NC(=O)Cc2ccccc2)c1,0,2,1,4,8,/,/
Cc1ccc(C(=O)Nc2nnc(-c3ccco3)o2)cc1,0,-2,3,5,14*,10,0
O=C(CSc1nnc(NC(=O)c2ccccc2F)s1)NC1CCCC1,0,1,1,1,3,/,/
O=C(Nc1cccc(Cl)c1)c1ccc(OC(=S)N2CCOCC2)cc1,-1,-2,1,1,19*,7,0
Cc1ccc2nc(-c3ccc(O)cc3)c(Nc3ccc4c(c3)OCCO4)n2c1,0,0,2,4,17*,0,0
CC(/C=N/NC(=O)c1nn(C)c(C)c1Br)=C\c1ccccc1,0,2,2,3,14*,9,0
O=C(Nc1cccnc1)c1ccc(N2CCOCC2)c([N+](=O)[O-])c1,-2,1,0,-1,0,/,/
O=C(NCc1ccc(Cl)cc1)C1C2C=CC3(CN(Cc4ccccc4)C(=O)C13)O2 (centres undefined),-1,/,-1,-2,1,/,/
CC(C)C(=O)OCC(=O)Nc1ccc(N=Nc2ccccc2)cc1,-1,3,3,2,16*,17*,1
CC(=O)Cc1nsc(Nc2ccc(F)cc2)n1,-2,0,0,0,3,/,/
O=C(N/N=C/c1ccccn1)c1cc(-c2cccc3ccccc23)n[nH]1,-1,6.6*,1,-1,14*,-1,0
FC(F)(F)Oc1ccc(Cn2ccc3ccc(-c4ccc5ccn(Cc6ccccc6)c5c4)cc32)cc1,-1,/,-1,0,1,/,/
COCCCNC(=O)C[C@H]1C[C@@]2(C(=O)OC)C(=C[C@H](C(C)C)O[C@@H]2C2CC2)N(Cc2ccc3c(c2)OCO3)C1=O,-1,/,-1,-1,-2,/,/
c1ccc(C(Nc2cccnc2)c2ccccc2)cc1,-1,1,-1,-1,1,/,/
O=C(Nc1ccc2c(c1)CCC2)c1cc(F)cc(F)c1,0,2,4.1*,0,14*,13*,0
